Here are results for 34 molecules from PubChem BioAssay AID1259343 (VanderVen Lab, College of Veterinary Medicine, Cornell …, 2017).

The structures appear in SMILES notation. In all, about 6,200 compounds went through this assay and about 2,900 (47%) were called active. Rule as the data show it: active = inhibition above about 50%; inactive = the rest. The set was probably picked from earlier hits. The list shows a part of the results.

A short description of this assay: Mycobacterium tuberculosis growth inhibition, primary screen (AID 1259343). The following applies: inhibition: at 10 µM, stronger effect = higher value; outcome: 10 uM.
Regarding `COC(=O)C1CCC2C3CC=C4CC(O)CCC4(C)C3CCC12C` (centres undefined), the inhibition was 79.9% (active).

Regarding `Cc1ccc2ncn(Cc3nc(-c4ccc(C)c(F)c4)no3)c(=O)c2c1`, the inhibition was -6.02% (inactive).

With `O=[N+]([O-])c1ccc(C=Nn2cnn(Cc3ccccc3Cl)c2=S)o1`, the inhibition is 43.5% (inactive).

With `CC(O)c1cnc(-c2ccc(Br)cc2)s1` (centres undefined), the inhibition is 35.9% (inactive).

`CCCc1ccc(-c2ccc(NC(=O)C3COCCO3)cc2)cc1` (centres undefined): the inhibition is 72.3% (active).

In the case of `COc1ccc2cc(CN(C)c3ccc(C#N)cn3)ccc2c1`, the inhibition was 19.4% (inactive).

With `CC(C)c1ccc(C=c2sc(=CC(=O)C(C)(C)C)[nH]c2=O)cc1`, the inhibition is 92.9% (active).

In the case of `Cc1cc(C)c2sc(NCC(C)C)nc2c1`, the inhibition was 13.6% (inactive).

As to `COc1ccc(S(=O)(=O)Nc2ccc3c(c2)OC(F)(F)O3)cc1`, the inhibition is 33% (inactive).

Take `CN=c1scc(-c2c(-c3ccccc3)n(C)c3ccccc23)n1C`: the inhibition was 25.1% (inactive).

As to `O=c1[nH]c(=S)[nH]c2nc(-c3cccs3)cc(C(F)(F)F)c12`, the inhibition was 34.4% (inactive).

As for `O=S(=O)(c1cc(Br)ccc1Br)N1CCCc2ccccc21`, the inhibition is 7.14% (inactive).

Regarding `CCN(CC)c1ccc(/C=C2\SC(=S)N(Cc3ccccc3)C2=O)c(O)c1`, the inhibition is -15.2% (inactive).

With `CCC(=O)c1cccc(-c2ccc(NC(C)=O)cc2)c1`, the inhibition is 78.7% (active).

Consider `COCC(C)NC(=O)c1ccc(CSc2ccccc2)o1` (centres undefined), for which the inhibition was -22.4% (inactive).

In the case of `O=C(COc1cccc2cccnc12)NCC1CCCCC1`, the inhibition was 89.7% (active).

On to `CCN(C(=O)c1cccc(Br)c1C)c1ccccc1`, for which the inhibition was -6.9% (inactive).

As for `CN(Cc1ccsc1)Cc1cc(-c2ccccc2)no1`, the inhibition is 53.4% (active).

Regarding `O=[N+]([O-])C1=C(Nc2ccc(-c3ccccc3)cc2)CS(=O)(=O)C1`, the inhibition is 95.9% (active).

On to `CC(O)CNc1ncnc2c1c(-c1ccccc1)cn2-c1ccc(Cl)cc1` (centres undefined), for which the inhibition was 99.4% (active).

Take `CN(Cc1ccc(-c2ccc(Cl)cc2)o1)C(=O)CNC(=O)c1ccccc1`: the inhibition was 72.2% (active).

As for `O=C1N(c2ccc3c(c2)OCO3)C(c2cccc(F)c2)C1(F)F` (centres undefined), the inhibition was 27% (inactive).

Consider `CCN1CCc2c(sc(NC(=O)c3ccc([N+](=O)[O-])cc3)c2-c2nc3ccccc3s2)C1`, for which the inhibition was 42.7% (inactive).

In the case of `FC(F)(F)c1cc(-c2ccco2)nc2c1cnn2Cc1cccnc1`, the inhibition is 37% (inactive).

Turning to `CC(C)(C)N=C1NN=C(c2ccc3ccccc3c2)CS1`, the inhibition is 9.77% (inactive).

With `COCC(Nc1ncc(Br)cn1)c1ccc(C)o1` (centres undefined), the inhibition is 38.8% (inactive).

Turning to `O=C(C=Cc1ccc2c(c1)OCO2)c1ccc(Cl)cc1Cl`, the inhibition was 73.5% (active).

On to `CN1CCC[C@@H]1CCO[C@](C)(c1ccccc1)c1ccc(Cl)cc1`, for which the inhibition was 37.7% (inactive).

For `COc1ccc(OCCSc2nnnn2-c2ccc(OC)cc2)cc1`, the inhibition was -17.4% (inactive).

With `N#Cc1cccc(C(=O)NCc2cccc(-c3ncc(-c4ccc(F)cc4)[nH]3)c2)c1`, the inhibition was 81.2% (active).

As for `C=CCN(C(=O)c1cccc(OC)c1)c1nc2ccccc2s1`, the inhibition was -37.8% (inactive).

Turning to `COc1ccc(C)cc1NC(=O)N1CCN(CCCOC(c2ccc(Cl)cc2)c2ccc(Cl)cc2)CC1`, the inhibition is -0.67% (inactive).

For the molecule `CCOc1cc(C(=O)Nc2cc(C)nn2-c2nc(C)cc(=O)[nH]2)cc(OCC)c1OCC`, the inhibition was 100% (active).

`CC(C)(C)OC(=O)N1CCc2cc(NC(=O)C(=O)NC3CC3)ccc21`: the inhibition was 74.5% (active).

In general, inhibition refers to the change of the read-out against control, counted positive when it falls.
